# Screening results: PubChem BioAssay, National Center for Advancing Translational Sciences (NCATS)
# This is a sample that favours compounds with a hit; in the whole collection about 7.3% have one here.
# HCMV antiviral: qHTS Assay for inhibitors of the human cytomegalovirus (HCMV); HFF cells, HCMV-luciferase reporter, 72 h; hits give low values; activity change, negative = inhibition, % at 57.5 µM; 4.5% of 410,000 active; in the data active means activity change below about -60%; inconclusive means no clear call, values can overlap the other calls; inactive means above about -39%
#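 Two compound doses tested in HFFs infected with HCMV-luciferase, MOI 1 PFU/cell, 72 h at 37C. Lysate luminescence read with OneGlo; data normalized against buffer-only and 10uM Salinomycin inhibitor controls.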
# FMDV antiviral: High Throughput Screening for Foot and Mouth Disease Virus Antivirals. FMDV antiviral cell-based qHTS. Potency, µM (series often up to 57.9 µM), inactives show at the top dose activity change, negative = inhibition, most hits filed as inhibitors. 1.2% of 410,000 active; calls by dose curve; tested in HEK293T cells; further: read-out not given here; potency means the concentration at half of the fitted maximal effect; nearly all actives have a fitted effect of over 45% in size
# VACV mCherry inh: qHTS for Stage-Specific Inhibitors of Vaccinia Orthopoxvirus: mCherry Reporter Primary qHTS | Vaccinia virus mCherry reporter infection, fluorescence | Potency, µM (highest dose often 36.5 µM), inactives show at the highest dose activity change, negative = inhibition, hits mostly inhibitors | 0.63% of 310,000 active; calls by dose curve; tested in A549 cells; further: potency means the concentration at half of the fitted maximal effect; nearly all actives have a fitted effect of over 35% in size
# VACV Venus inh: qHTS for Stage-Specific Inhibitors of Vaccinia Orthopoxvirus: Venus Reporter Primary qHTS; Vaccinia virus Venus reporter expression, fluorescence; Potency, µM (series often up to 36.5 µM), for inactives: at the highest dose activity change, negative = inhibition, most hits filed as inhibitors; 0.46% of 330,000 active; AID 720580, 2013; calls by dose curve; tested in A549 cells; further: potency means the concentration at half of the fitted maximal effect; nearly all actives have a fitted effect of over 30% in size
# HCV inh: qHTS Assay for Inhibitors of Hepatitis C Virus (HCV); Huh7.5.1 HCVcc-Cre infection, luciferase reporter, 44 h; Potency, µM (top dose mostly 41.8 µM), inactives show at the top dose activity change, negative = inhibition, hits mostly inhibitors; 3.4% of 340,000 active; AID 651820, 2012; active means well fitted inhibition curve with a large enough effect; inconclusive means small, poorly fitted or top-dose-only effect, or another doubt; inactive means no such curve, though single readings can be large or run the other way; further: potency means the concentration at half of the fitted maximal effect
#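 A cell-based infection assay in which seeded cells (1,000 per well) receive test compound after 4 h, are inoculated with HCVcc-Cre at approximately 0.5 moi, and are incubated 44 h before luminescence detection.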
# * hit, by the source's call; i = inactive; ? = inconclusive; / = not tested or not shown; + = active, no number; [ ] = another dose, or the depositor's remark. On the % scale 0 is the no-effect control and ±100 the full control effect.
SMILES,HCMV antiviral,FMDV antiviral,VACV mCherry inh,VACV Venus inh,HCV inh
COc1ccc(CCNC(=O)c2ccc3c(c2)c(C)c(C)n3Cc2ccc(F)cc2)c(OC)c1OC,0,-11%,-15%,-18%,/
O=C(Cn1cc(COc2ccc3ccc(=O)oc3c2)nn1)c1ccc(O)cc1,16,17%,5%,-3%,2.5µM*
CCc1ccc(S(=O)(=O)NCCc2csc(-c3ccccc3)n2)s1,-63*,/,?,-16%,?
COC(=O)c1ccccc1NC1=C/C(=N\S(=O)(=O)c2ccc(C(=O)O)cc2)c2ccccc2C1=O,/,?,25µM*,?,10µM*
C[C@]12CC[C@@H]3c4ccc(O)cc4CC[C@H]3[C@@H]1CC[C@@H]2OC(=O)CCC(=O)O,-100*,-14%,-15%,-20%,5%[8.37 µM]
CCOc1ccc(N2C(=O)c3n[nH]c(-c4cccs4)c3C2c2cccc(F)c2)cc1 (configuration not stated),-18,?,-26%,-25%,/
O=C(Nc1ccc(Cl)c(C(F)(F)F)c1)c1nc2ccccc2nc1N1CCCCC1,-39,?,0%,-3%,/
Cc1ccc(CN2CC(C(=O)Nc3ccc(S(=O)(=O)N4CCCCC4)cc3)CC2=O)cc1 (configuration not stated),-68*,-15%,?,-28%,8%
COC(=O)C1CC23C=CCN4CCC5(c6ccccc6NC15C2C)C43 (configuration not stated),-84*,-2%,13µM*,?,-4%
O=S(=O)(NCCN1CCOCC1)c1ccc2ccccc2c1,0,40%,/,/,2%
N#Cc1cccc(NC(=O)N2CCCC3(CCN(C(=O)c4cnccn4)CC3)C2)c1,/,-9%,/,/,/
CCCOc1ccc(C(=O)NC(=S)NCc2cccnc2)cc1,-65*,-20%,-16%,-22%,?
CC1(C)C(=O)Nc2ccccc2N1C(=O)Cn1ncc(Cl)c(Cl)c1=O,12,-22%,/,/,?
O=C(Nc1cccc(Cl)c1)Nc1cc(S(=O)(=O)N2CCOCC2)ccc1N1CCCC1,-80*,?,-29%,-27%,-14%
COC(=O)c1c(C)oc2ccc(N(C(C)=O)S(=O)(=O)c3ccccc3)cc12,-35,-16%,-15%,?,?
O=C1/C(=C/c2ccc(S(=O)(=O)O)cc2S(=O)(=O)O)CCc2ccccc21,5,-14%,43%,6%,/
CCC(=O)Nc1ccccc1-c1nc2ccccc2n(C(C)C(=O)Nc2ccc(OC)cc2)c1=O (configuration not stated),5,39%,-1%,-3%,/
COc1cc(/C=C2/C(=O)N(C)C(=S)N2C)ccc1OCc1cccc(F)c1,-68*,-1%,-14%,6%,?
CC1CCCN(S(=O)(=O)c2ccc(C(=O)Nc3nnc(-c4ccco4)o3)cc2)C1 (configuration not stated),-18,-15%,-14%,-30%,?
OC(CNCCCN1CCCCC1)COc1ccccc1 (configuration not stated),-8,-23%,/,?,10µM*
Cc1ccc(-n2nnnc2Sc2ccc(S(=O)(=O)NCCN(C)C)cc2[N+](=O)[O-])cc1,-100*,13µM*,?,11µM*,10µM*
C=CCOc1ccccc1CN1CCC(C(=O)Nc2cccc(-c3ccn[nH]3)c2)CC1,-64*,-20%,/,/,?
O=C(CC1Sc2ccccc2NC1=O)NCc1ccccc1 (configuration not stated),?,-2%,i,-4%,11%
CN(C)c1ncnc2sc(-c3ccccc3)cc12,37,-20%,i,-3%,11µM*
Cc1ccc(C)c(NC(=O)c2cc(S(=O)(=O)NCCC3=CCCCC3)ccc2F)c1,-34,13%,-7%,?,/
SMILES,HCMV antiviral,FMDV antiviral,VACV mCherry inh,VACV Venus inh,HCV inh
CCCCn1c(/N=C/c2cc(OC)ccc2O)nc2ccccc21,5,3%,?,3.5µM*,-5%
COc1ccc(NC(=O)N2CCCC(c3nc(-c4ccc(C(C)C)cc4)no3)C2)cc1 (configuration not stated),?,?,/,/,10µM*
CCc1ccc2c(c1)NC(=O)C2(C)Cc1ccccc1OC (configuration not stated),-71*,-22%,-14%,-19%,/
C=CCN=C1NN=C(c2cc(C)n(CC=C)c2C)CS1,-88*,18µM*,-1%,-1%,?
Oc1ccc2ccccc2c1/C=N/Nc1nnc(-c2ncc[nH]2)c2ccccc12,-102*,-3%,/,/,3.2µM*
O=C(Nc1cccc(-c2nc3ncccc3o2)c1)c1sc2cc(Cl)ccc2c1Cl,20,51%,i,-7%,8.9µM*
COc1cc(OC)c(/C=N/NC(=O)c2ccncc2)c(OC)c1,20,-10%,-17%,-7%,12%
O=C(Nc1ccccc1N1CCOCC1)c1cc2c(s1)CCCCC2,-34,40%,-2%,-14%,-6%
C=CCN1CC[C@]23c4c5ccc(O)c4OC2C(=O)CC[C@]3(O)C1C5 (some centres not stated),/,-3%,-12%,-8%,/
CCOC(=O)CC(NC(=O)c1cc2c(=O)n3cccc(C)c3nc2s1)c1ccc(OCC)c(OC)c1 (configuration not stated),36,3%,-10%,-8%,/
CCn1c(=O)cc(SCC(=O)N2CCC(C)CC2)c2ccccc21,57,-10%,/,/,?
CCc1ccc(C2CC3C(CN2S(=O)(=O)c2ccc(C)cc2)C(=O)CC(c2ccc(CC)cc2)N3S(=O)(=O)c2ccc(C)cc2)cc1 (configuration not stated),12,-16%,-15%,-6%,/
CC(C)C(Cl)=NOC(=O)Nc1ccc(S(N)(=O)=O)cc1,-18,?,i,7%,?
c1ccc(Cn2c(CNc3nc4ccccc4n3CCN3CCCCC3)nc3ccccc32)cc1,-2,?,/,-25%,11µM*
COc1ccc(NC(=S)N(CCC(C)C)C2CCN(C(C)C)CC2)cc1Cl,-62*,-23%,-21%,-22%,4µM*
COc1cccc(C(C)(O)c2nc(-c3ccc4ccccc4c3)cs2)c1 (configuration not stated),-33,0%,i,-7%,/
CCN(Cc1ccncc1)C(=O)CC1C(=O)NCCN1Cc1ccc(F)c(F)c1 (configuration not stated),-78*,-16%,/,/,0%
Cc1ccc(S(=O)(=O)N2CCC(c3nnc(-c4cccc(C)c4)o3)CC2)cc1,-92*,3%,-12%,-10%,/
C=CCOC(=O)/C(=C/c1cccnc1)NC(=O)c1ccccc1,15,2%,/,/,13%
CSc1ccc(C(=O)C2CCCN(C(=O)CCc3c(C)nn(C)c3C)C2)cc1 (configuration not stated),-63*,?,-10%,-26%,?
COc1cccc(OC)c1OCC(=O)Nc1ccc(S(=O)(=O)N2CCCC2)cc1,-25,25µM*,/,/,8.9µM*
Cc1cccn2c(=O)c3cc(C(=O)NCc4ccccc4Cl)sc3nc12,9,10%,6%,-4%,/
